In ChEMBL document CHEMBL3988442, “University of Dundee, Small-Polar-MMV Screening Library” (2021) one finds Percent Effect data, which are given here for eleven compounds.

What all share (set-up): scale not given: direction of the effect not stated beside the values
Assay [1] concerns the target Protein translocase subunit SecA (Escherichia coli (strain K12)) (UniProt P10408). Briefly: Assay to Identify E. coli SecA ATPase Inhibitors. The class given is functional. The note with it: 30 µM.
Assay [2] addresses T1, Ubiquitin-activating enzyme e1, putative (Leishmania donovani (strain BPK282A1)) (UniProt E9BSI1).
T1 sequence (whole entry): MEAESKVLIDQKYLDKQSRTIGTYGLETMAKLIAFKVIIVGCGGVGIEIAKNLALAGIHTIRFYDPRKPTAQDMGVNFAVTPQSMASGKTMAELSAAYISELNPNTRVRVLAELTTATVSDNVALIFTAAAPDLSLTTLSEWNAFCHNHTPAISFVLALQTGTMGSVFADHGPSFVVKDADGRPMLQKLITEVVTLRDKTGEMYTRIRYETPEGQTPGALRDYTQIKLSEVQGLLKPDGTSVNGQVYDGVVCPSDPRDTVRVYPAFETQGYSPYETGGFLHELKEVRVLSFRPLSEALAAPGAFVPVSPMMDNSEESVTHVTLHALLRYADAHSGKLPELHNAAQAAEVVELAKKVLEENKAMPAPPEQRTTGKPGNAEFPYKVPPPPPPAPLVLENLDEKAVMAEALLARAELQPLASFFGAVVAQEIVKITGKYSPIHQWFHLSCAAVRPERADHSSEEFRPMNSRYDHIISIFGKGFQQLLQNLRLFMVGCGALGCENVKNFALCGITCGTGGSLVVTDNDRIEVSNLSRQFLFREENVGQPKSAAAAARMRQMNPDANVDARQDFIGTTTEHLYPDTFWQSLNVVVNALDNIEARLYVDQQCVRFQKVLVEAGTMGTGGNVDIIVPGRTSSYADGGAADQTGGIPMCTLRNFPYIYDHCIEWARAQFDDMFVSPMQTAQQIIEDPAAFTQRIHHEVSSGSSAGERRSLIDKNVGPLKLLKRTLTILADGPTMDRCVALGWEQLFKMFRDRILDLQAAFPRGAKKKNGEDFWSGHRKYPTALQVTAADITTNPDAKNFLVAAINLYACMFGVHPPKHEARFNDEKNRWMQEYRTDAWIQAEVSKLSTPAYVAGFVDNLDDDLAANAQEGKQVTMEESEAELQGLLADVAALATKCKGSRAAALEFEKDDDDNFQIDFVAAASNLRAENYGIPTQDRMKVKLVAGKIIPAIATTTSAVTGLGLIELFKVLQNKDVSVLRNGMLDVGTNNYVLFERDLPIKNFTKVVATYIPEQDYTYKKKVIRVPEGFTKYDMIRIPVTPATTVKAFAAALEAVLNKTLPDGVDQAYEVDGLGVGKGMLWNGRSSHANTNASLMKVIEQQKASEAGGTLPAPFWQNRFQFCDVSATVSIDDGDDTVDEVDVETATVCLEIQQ
The assay is described as follows: Leishmania donovani Ubiquitin Activating Enzyme (LdE1). The class given is functional. Particulars: 30 µM.

In assay [3] the target is AMP-activated protein kinase, AMPK (Homo sapiens) (UniProt P54646+O43741+P54619+Q9UGJ0+Q9Y478+Q13131+Q9UGI9). The assay is described as follows: AMP-dependent Kinase enzyme assay. An in vitro enzyme assay that detects ADP turnover that is directly proportional to AMPK activity. This uses naive AMPK that is activated during the assay with MK-8722. Particulars: 30 µM. It counts as functional.

The target of assay [4] is Sialic acid-binding Ig-like lectin 9 (Homo sapiens) (UniProt Q9Y336). Briefly: Hs-Siglec9 ALPHAscreen SOP 20170721. The note with it: 10 µM. A general note: Bead proximity is the source of the signal in Alpha formats.
Sequence of Sialic acid-binding Ig-like lectin 9 (Homo sapiens) (Q9Y336 whole entry): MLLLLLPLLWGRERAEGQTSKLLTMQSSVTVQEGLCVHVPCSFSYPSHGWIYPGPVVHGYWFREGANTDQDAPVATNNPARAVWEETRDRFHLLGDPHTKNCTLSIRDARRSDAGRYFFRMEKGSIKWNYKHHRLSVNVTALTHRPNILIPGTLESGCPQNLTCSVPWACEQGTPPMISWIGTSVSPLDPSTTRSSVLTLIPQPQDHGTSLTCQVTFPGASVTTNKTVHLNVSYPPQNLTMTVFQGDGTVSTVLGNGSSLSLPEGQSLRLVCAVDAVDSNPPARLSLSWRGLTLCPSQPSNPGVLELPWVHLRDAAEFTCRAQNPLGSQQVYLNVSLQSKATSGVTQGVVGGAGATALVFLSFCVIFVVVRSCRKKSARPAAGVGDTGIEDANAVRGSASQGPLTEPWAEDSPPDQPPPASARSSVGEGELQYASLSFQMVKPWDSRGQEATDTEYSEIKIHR
In another assay the test system is Trypanosoma cruzi. The assay is described as follows: Trypanosoma cruzi phosphomannomutase and mannose-1-phosphate guanylyltransferase assay. The class given is functional. Particulars: 10 µM.
Assay [5] has as its target T2, Arginase-2, mitochondrial (Homo sapiens) (UniProt P78540).
T2 sequence (whole entry): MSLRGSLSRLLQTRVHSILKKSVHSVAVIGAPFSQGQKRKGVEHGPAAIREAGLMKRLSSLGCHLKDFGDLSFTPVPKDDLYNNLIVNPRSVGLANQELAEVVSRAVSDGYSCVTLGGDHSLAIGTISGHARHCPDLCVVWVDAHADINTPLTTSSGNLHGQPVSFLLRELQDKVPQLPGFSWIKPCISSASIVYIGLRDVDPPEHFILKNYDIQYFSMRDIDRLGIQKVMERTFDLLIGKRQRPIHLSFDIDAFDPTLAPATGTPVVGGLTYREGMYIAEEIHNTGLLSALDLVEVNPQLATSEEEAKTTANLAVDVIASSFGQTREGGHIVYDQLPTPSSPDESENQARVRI
The assay is described as follows: in vitro enzyme assay to detect the production of urea directly proportional to the activity of Arginase II. Further: in the data most compounds retested in dose-response had high values. It counts as functional. Particulars: 33.3 µM.

Assay [6] concerns the target T3, Proteasome subunit beta (Trypanosoma cruzi) (UniProt O96673).
T3 sequence (whole entry): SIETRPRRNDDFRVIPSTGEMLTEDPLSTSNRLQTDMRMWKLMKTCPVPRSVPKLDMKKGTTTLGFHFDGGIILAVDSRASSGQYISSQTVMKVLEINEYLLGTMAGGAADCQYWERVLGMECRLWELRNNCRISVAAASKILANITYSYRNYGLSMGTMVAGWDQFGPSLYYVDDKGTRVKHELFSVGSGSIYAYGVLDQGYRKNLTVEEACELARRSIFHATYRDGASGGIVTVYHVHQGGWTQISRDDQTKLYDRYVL
Briefly: Trypanosoma cruzi proteasome chymotrypsin-like activity (TcProtChymo) assay. Further: in the data most compounds retested in dose-response had high values. The class given is functional. The note with it: 9.37 µM.

For the next assay, the species on record is Homo sapiens. The assay is described as follows: To identify inhibition of the IFN signalling (Jak-Stat) pathway via expression of an eGFP reporter gene under the control of an IFN-stimulated response element (ISRE) containing MxA promoter. Particulars: 30 µM. It counts as functional.
In assay [7] the target is T4, Tyrosyl-tRNA synthetase, putative (Trypanosoma cruzi (strain CL Brener)) (UniProt Q4DSP6).
T4 sequence (whole entry): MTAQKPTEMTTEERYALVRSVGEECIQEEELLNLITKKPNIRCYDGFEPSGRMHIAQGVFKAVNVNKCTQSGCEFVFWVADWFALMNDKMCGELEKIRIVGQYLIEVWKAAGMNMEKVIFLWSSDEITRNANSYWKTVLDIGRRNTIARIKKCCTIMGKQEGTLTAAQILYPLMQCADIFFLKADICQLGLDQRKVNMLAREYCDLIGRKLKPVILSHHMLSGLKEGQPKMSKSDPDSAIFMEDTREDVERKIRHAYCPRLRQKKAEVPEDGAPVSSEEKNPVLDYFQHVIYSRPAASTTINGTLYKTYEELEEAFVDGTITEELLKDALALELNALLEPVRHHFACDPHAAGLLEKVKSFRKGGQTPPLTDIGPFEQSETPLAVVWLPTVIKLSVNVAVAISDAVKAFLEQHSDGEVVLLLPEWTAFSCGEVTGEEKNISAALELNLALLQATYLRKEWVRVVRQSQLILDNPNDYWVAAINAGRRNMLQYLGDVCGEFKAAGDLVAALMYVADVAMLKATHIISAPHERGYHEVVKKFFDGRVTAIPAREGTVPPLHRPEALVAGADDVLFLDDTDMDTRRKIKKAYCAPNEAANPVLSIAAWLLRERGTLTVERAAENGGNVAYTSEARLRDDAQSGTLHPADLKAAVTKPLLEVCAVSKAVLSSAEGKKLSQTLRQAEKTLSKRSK
The assay is described as follows: Trypanosoma cruzi tyrosyl tRNA synthetase (TcYRS) _High Tyrosine SOP. Further: in the data most compounds retested in dose-response had high values. It counts as functional. The note with it: 30 µM.

Assay [8] addresses T4, Tyrosyl-tRNA synthetase, putative (Trypanosoma cruzi (strain CL Brener)). Briefly: Trypanosoma cruzi tyrosyl tRNA synthetase (TcYRS) SOP. The class given is functional. The note with it: 30 µM.
Assay [9] addresses Chromo domain-containing protein 1 (Saccharomyces cerevisiae (strain ATCC 204508 / S288c) (Baker's yeast)) (UniProt P32657). Briefly: ScCHD-1 Enzyme Inhibition Assay. Further: in the data most compounds retested in dose-response had high values. The note with it: 30 µM. It counts as functional.

For some of these results: Results with a measured potency or affinity are listed apart.

Sequence of Chromo domain-containing protein 1 (Saccharomyces cerevisiae (strain ATCC 204508 / S288c) (Baker's yeast)) (P32657 whole entry, the tested form may be a part): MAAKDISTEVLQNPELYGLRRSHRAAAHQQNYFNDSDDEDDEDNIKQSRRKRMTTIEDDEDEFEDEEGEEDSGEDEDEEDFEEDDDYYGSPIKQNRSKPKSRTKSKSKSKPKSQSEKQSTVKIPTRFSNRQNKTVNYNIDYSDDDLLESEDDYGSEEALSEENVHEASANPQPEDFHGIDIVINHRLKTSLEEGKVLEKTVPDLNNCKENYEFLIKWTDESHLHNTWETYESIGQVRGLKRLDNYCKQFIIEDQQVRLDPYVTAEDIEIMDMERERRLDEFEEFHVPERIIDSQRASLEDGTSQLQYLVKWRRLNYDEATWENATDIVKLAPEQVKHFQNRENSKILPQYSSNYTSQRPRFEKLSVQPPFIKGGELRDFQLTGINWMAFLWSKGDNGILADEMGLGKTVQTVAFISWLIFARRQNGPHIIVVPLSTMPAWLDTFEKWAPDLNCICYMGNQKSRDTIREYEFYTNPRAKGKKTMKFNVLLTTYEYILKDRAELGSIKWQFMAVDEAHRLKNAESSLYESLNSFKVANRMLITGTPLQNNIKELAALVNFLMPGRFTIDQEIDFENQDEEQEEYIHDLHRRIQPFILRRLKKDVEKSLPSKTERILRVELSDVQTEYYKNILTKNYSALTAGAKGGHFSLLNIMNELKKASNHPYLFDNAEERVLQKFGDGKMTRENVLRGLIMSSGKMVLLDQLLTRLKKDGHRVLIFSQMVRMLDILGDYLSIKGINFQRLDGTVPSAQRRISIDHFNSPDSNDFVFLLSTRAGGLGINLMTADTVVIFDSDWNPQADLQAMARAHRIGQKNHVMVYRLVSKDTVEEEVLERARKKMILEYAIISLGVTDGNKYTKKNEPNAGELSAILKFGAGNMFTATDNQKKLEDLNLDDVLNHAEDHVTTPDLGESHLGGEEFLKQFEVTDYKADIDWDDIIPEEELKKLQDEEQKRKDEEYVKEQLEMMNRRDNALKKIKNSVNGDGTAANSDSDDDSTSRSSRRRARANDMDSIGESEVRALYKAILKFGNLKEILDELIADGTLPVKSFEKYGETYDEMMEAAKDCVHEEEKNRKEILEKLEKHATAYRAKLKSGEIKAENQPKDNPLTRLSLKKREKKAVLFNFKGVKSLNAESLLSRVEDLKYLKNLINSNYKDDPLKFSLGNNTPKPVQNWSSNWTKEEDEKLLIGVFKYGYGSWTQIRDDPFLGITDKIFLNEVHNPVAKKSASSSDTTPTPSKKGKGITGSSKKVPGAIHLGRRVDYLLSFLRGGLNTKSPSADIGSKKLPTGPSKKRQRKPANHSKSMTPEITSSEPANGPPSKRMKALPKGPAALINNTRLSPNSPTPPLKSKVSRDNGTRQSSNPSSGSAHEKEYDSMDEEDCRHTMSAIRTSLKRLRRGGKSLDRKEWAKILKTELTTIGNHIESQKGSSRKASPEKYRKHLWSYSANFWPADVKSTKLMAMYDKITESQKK
Sequence of Protein translocase subunit SecA (Escherichia coli (strain K12)) (P10408 whole entry): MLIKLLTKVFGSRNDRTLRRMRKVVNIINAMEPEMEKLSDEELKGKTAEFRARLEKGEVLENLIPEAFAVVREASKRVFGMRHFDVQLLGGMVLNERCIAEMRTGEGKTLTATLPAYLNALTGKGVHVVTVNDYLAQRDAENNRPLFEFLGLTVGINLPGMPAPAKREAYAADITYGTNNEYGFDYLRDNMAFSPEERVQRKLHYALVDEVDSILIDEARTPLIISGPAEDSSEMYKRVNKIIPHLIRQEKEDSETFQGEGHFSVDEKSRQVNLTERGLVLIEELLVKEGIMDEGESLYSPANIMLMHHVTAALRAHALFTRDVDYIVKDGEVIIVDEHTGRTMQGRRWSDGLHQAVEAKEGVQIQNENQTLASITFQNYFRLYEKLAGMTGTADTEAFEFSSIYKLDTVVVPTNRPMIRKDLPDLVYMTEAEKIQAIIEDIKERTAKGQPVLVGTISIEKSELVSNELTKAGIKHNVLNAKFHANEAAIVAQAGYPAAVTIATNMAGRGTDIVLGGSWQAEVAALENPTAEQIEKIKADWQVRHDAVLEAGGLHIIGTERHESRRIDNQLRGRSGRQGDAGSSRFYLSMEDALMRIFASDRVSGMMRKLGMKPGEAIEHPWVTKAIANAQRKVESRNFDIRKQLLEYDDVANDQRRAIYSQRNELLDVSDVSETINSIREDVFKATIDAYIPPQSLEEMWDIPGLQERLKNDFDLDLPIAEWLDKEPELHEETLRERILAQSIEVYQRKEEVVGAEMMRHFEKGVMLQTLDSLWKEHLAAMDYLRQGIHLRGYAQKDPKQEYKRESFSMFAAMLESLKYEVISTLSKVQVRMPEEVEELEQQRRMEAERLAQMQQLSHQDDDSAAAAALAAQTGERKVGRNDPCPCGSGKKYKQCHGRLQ

Turning to `O=C(O)[C@]12CCCN(Cc3ccccc3)C[C@H]1CN(c1ncccn1)C2`, the Percent Effect in assay [1] was -4.2%; in [2] it was 5.33%; in [3] it was 7.47%; in assay [4], -4.2%; with Trypanosoma cruzi it was 0.386%; in assay [5], -39.2%. In addition, the Percent Effect is 9.91% in assay [6]; -24.8% in the assay filed under Homo sapiens; 4.17% in assay [7]; 12.5% in assay [8]; -8.27% in [9].
As to `Cc1ccc(N2CCCC3(COCCN(c4nccs4)C3)C2)nn1` (stereo unspecified), the Percent Effect was 0.955% in [1]; 0% in assay [2]; -4.27% in assay [3]; 3.78% in [4]; 1.79% in the assay on Trypanosoma cruzi; 1.2% in [5]. Besides, the Percent Effect is 11.7% in assay [6]; -6.58% in the assay filed under Homo sapiens; 5.21% in assay [7]; 3.7% in assay [8]; -1.92% in [9].
For `O=C(NCCC(=O)N1CCCC1)c1nn(-c2ccccc2F)cc1O`, the Percent Effect in [1] was -10.5%; in assay [2], 10.8%; in assay [3] it was -8.26%; in [4], 24.5%; with Trypanosoma cruzi it was 8.82%; in assay [5], -0.554%. The Percent Effect was 8.08% in [6]; 17.9% in the assay filed under Homo sapiens; 5.94% in assay [7]; 15.8% in assay [8]; -11.4% in assay [9].
`Cn1cccc1C(=O)N1CCN(CC2CC2)c2ncccc2C1`: the Percent Effect was -6.82% in assay [1]; 10.7% in assay [2]; -5.74% in [3]; 2.72% in assay [4]; 2.7% in the assay with Trypanosoma cruzi; -56.8% in assay [5]. In addition, the Percent Effect in assay [6] was 7.18%; in the assay listed under Homo sapiens, 3.32%; in assay [7], 1.04%; in [8], 10%; in assay [9] it was -4.08%.
Turning to `COc1ccccc1OCC(=O)NCC(O)(c1ccccc1)C1CC1` (stereo unspecified), the Percent Effect is -4.08% in assay [1]; 13.7% in assay [2]; -8.54% in assay [3]; 17% in assay [4]; 2.74% in the assay with Trypanosoma cruzi; 0.909% in assay [5]. The Percent Effect in assay [6] was 14%; in the assay listed under Homo sapiens it was 7.48%; in assay [7] it was 8.6%; in assay [8], 15%; in assay [9], -5.98%.
In the case of `CN(Cc1nc(C2CC2)no1)C1CCCN(c2cccnn2)C1` (stereo unspecified), the Percent Effect in assay [1] was -1.65%; in [2], -17.7%; in [3] it was 11.7%; in [4], 7.67%; in the assay on Trypanosoma cruzi it was 1.6%; in assay [5] it was 1.14%. The Percent Effect was -0.573% in [6]; -0.447% in the assay filed under Homo sapiens; 6.4% in assay [7]; 3.8% in assay [8]; 4.91% in assay [9].
For `CNC(=O)[C@@]12CCCN(c3ncccn3)[C@@H]1CN(C(=O)NC(C)C)C2`, the Percent Effect is -0.175% in assay [1]; 20.8% in assay [2]; 3.44% in [3]; -13.2% in [4]; -0.296% in the assay on Trypanosoma cruzi; 1.94% in assay [5]. The Percent Effect was 16.5% in [6]; 12.8% in the assay filed under Homo sapiens; -6.35% in [7]; 14.1% in [8]; -12.4% in assay [9].
On to `O=S(=O)(c1cccnc1)N1CCN(CCn2ccnc2)CC1`, for which the Percent Effect in [1] was -4.58%; in assay [2] it was 5.48%; in [3] it was -1.26%; in assay [4], 0.536%; with Trypanosoma cruzi it was -8.81%; in assay [5] it was -0.455%. Further, the Percent Effect is 11.7% in [6]; -0.863% in the assay filed under Homo sapiens; 5.38% in assay [7]; 12.5% in assay [8]; -5.5% in assay [9].
Turning to `Cc1nn(C)c(C)c1NC(=O)CN1CCc2c(nc(C(C)C)n2C)C1`, the Percent Effect is -0.874% in assay [1]; 8.11% in assay [2]; -7.75% in assay [3]; 18.4% in assay [4]; 7.34% with Trypanosoma cruzi; 12.9% in assay [5]. Moreover, the Percent Effect in assay [6] was 7.93%; in the assay listed under Homo sapiens, 22.8%; in assay [7] it was 5.82%; in [8], 14.6%; in assay [9], -2.17%.
In the case of `Cn1cnnc1C1CCCN(C(=O)NCCNc2ccccn2)C1` (stereo unspecified), the Percent Effect in [1] was -5.92%; in assay [2], 18.2%; in assay [3], 3.59%; in assay [4] it was 4.46%; in the assay on Trypanosoma cruzi, 0.881%; in assay [5] it was 6.53%. Moreover, the Percent Effect in assay [6] is 9.78%; in the assay filed under Homo sapiens, 4.54%; in assay [7], 7.62%; in assay [8] it was 18.8%; in assay [9], -9.77%.
As for `Fc1ccc(-c2cnc(CN3CCCC3Cn3cccn3)o2)cc1` (stereo unspecified), the Percent Effect in assay [1] was -4.06%; in assay [2], 7.59%; in assay [3], -2.14%; in assay [4], -12.9%; in the assay on Trypanosoma cruzi, -4.82%; in assay [5] it was 7.22%. Besides, the Percent Effect was 12.7% in assay [6]; 24.8% in the assay listed under Homo sapiens; 2.46% in assay [7]; 13.9% in assay [8]; -1.62% in assay [9].
